Laboratory results published in PubChem BioAssay (NCI).
Compounds without any hit were thinned out: in the full panel of roughly 79,000, 15% have a hit. Values without a mark were called inactive. Active and inactive are the calls of the source. No stated cut-off is given here; in the data, active means growth inhibition above about 70%; inactive means the rest.

Tests used:
[1] = NCI Yeast Anticancer Drug Screen. Data for the rad50 strain (AID 155);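 further: 0% = growth of vehicle-only cultures of the same strain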; settings: S. cerevisiae rad50 strain growth inhibition, stronger effect = higher value; at 50.0 µM unless noted
How it was run: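 Yeast carrying a defined DNA repair defect were exposed to test compounds, and growth was compared with vehicle-treated controls to give percent inhibition.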

[2] = NCI Yeast Anticancer Drug Screen. Data for the mec2-1 strain (AID 157); settings: S. cerevisiae mec2-1 strain, stronger effect = higher value; at 50.0 µM unless noted
How it was run: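 mec2-1 yeast strain, carrying an alteration in DNA damage repair or cell cycle control, was exposed to compounds; growth inhibition was measured relative to vehicle-treated controls.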

[3] = NCI Yeast Anticancer Drug Screen. Data for the sgs1 mgt1 strain (AID 161);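 further: 0% = growth of cultures given vehicle only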; settings: S. cerevisiae sgs1 mgt1 strain, stronger effect = higher value; at 50.0 µM unless noted
How it was run: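 This yeast growth screen uses a strain with defined DNA-repair lesions; compound-treated growth is compared with vehicle-treated growth.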

[4] = NCI Yeast Anticancer Drug Screen. Data for the cln2 rad14 strain (AID 165);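 further: 0% = growth equal to vehicle treated cultures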; settings: S. cerevisiae cln2 rad14 strain, stronger effect = higher value; at 50.0 µM unless noted
How it was run: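 Yeast carrying cln2 and rad14 alterations (cell cycle control and DNA damage repair) were exposed to compounds. Growth inhibition was measured against vehicle-treated controls.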

[5] = NCI Yeast Anticancer Drug Screen. Data for the bub3 strain (AID 167); settings: S. cerevisiae bub3 mutant strain, stronger effect = higher value; at 50.0 µM unless noted
How it was run: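 Compounds were applied to a genetically altered yeast strain carrying a cell-cycle control defect. Growth inhibition was scored against vehicle-treated controls.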

[6] = NCI Yeast Anticancer Drug Screen. Data for the mlh1 rad18 strain (AID 175); settings: S. cerevisiae mlh1 rad18 strain growth inhibition, stronger effect = higher value; at 50.0 µM unless noted
How it was run: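 Growth inhibition of the yeast strain was measured after compound exposure and expressed relative to vehicle-treated controls. The strain carries defined defects in DNA damage repair.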

SMILES	growth inhibition [1]	growth inhibition [2]	growth inhibition [3]	growth inhibition [4]	growth inhibition [5]	growth inhibition [6]
O=c1c2cccnc2nc2ccc3c[nH][nH]c3c12	-23.8%	-24.6%	-0.55%	-14.6%	-18.3%	8.65%
O/N=C(Sc1ccccn1)/C(=N/O)Sc1ccccn1	-7.25%	0%	-2.9%	-3.05%	4.7%	4.9%
O=C(N/N=C/c1ccc2c(c1)OCO2)c1ccccc1	12.7%	-11.1%	6.25%	-35.5%	1.8%	22.4%
CC(CCCCCOC(=O)Nc1ccccc1)OC(=O)Nc1ccccc1 (configuration not stated)	6.2%	-12.3%	-3.1%	0.75%	1.15%	2.6%
O=[N+]([O-])c1ccc(N2N=NC(c3ccccc3)C2(c2ccccc2)N2CCOCC2)cc1 (configuration not stated)	29.6%	-0.9%	28.4%	16.7%	0.95%	14.6%
Cc1cc(C)c(C(=O)c2cccc(C)c2C(=O)O)c(C)c1	4%	-20.8%	7.85%	14.1%	9.85%	18%
O=I(=O)c1ccccc1	3.95%	9.7%	17.5%	26.6%	20.1%	17.9%
CN(C)CC1(C)CC/C(=C\c2ccc3c(c2)OCO3)C1=O (configuration not stated)	58.4%	30.4%	45%	51.9%	29.9%	56%
CS(=O)(=O)OCC1OC(n2ncc(=O)[nH]c2=O)C(O)C1O (configuration not stated)	6.9%	13.7%	-7.1%	-2.45%	2.95%	11%
O=CNNc1nn2cnnc2c2ccccc12	-1%	9.95%	-6.55%	11.9%	-16.6%	9.6%
CCOC(=O)Cc1nc2nn(Cc3ccccc3)cc2c(=O)[nH]1	-48.8%	-63.9%	-7%	0.65%	-10.9%	-19.8%
COC1(OC)C(C#N)=C(c2ccccc2)C1(OC)OC	-8%	-6.25%	-6.5%	-19.9%	-14%	-6.8%
Cc1[nH]c(=O)nc(N/N=C/c2ccc(Cl)cc2)c1C(=O)NC(C)(CO)CO	-30.6%	-14.6%	-43.5%	-10.4%	16.7%	-3.45%
CC(C)CCOC(=O)C(O)c1ccccc1 (configuration not stated)	15.6%	2.8%	0.4%	-22.2%	-25.7%	8.45%
COc1ccc(C)cc1Sc1ccc([N+](=O)[O-])cc1C	0.65%	-17.9%	-8.35%	-19.2%	8.95%	-19.2%
COc1ccc(CCn2c(=O)c3ccccc3n(C)c2=O)cc1	17.9%	-4.2%	13.2%	34.2%	41.6%	0.8%
NC1CC(=O)c2ccccc21 (configuration not stated)	15.2%	4.8%	-5%	8.95%	2.75%	-37.6%
C=C(C)[C@H]1CC(=O)[C@@]2(C)C[C@H]3O[C@]3(C)CC/C=C(\C)CC[C@H]12	20.2%	14.4%	33.2%	15.1%	31.1%	51.5%
O=C(O)CNC(=O)CNC(=O)CNC(=O)C(CSC(c1ccccc1)(c1ccccc1)c1ccccc1)NC(=O)OCc1ccccc1 (configuration not stated)	20.4%	4.5%	-13.7%	22.1%	10.7%	4.9%

SMILES	growth inhibition [1]	growth inhibition [2]	growth inhibition [3]	growth inhibition [4]	growth inhibition [5]	growth inhibition [6]
CC(C)OC(=O)c1ccc(CCC2=CC(=O)C(Br)=CC2=O)cc1	50.7%	62.4%	65.5%	56%	51%	90% (active)
CCCC(=O)Nc1ccc(C2=NNC(=O)C3CC23)cc1 (configuration not stated)	31.2%	26.6%	33.5%	-20%	27.9%	36.5%
COC(=O)c1cc(OCC#CC#CCOc2ccc(O)c(C(=O)OC)c2)ccc1O	3%	-5.8%	9.65%	-1.2%	-4.15%	14.1%
CC1(C)N=C(N)N=C(N)N1CCCOc1ccc(N)cc1	33.2%	-4.65%	11.8%	5.2%	-3.55%	1.1%
COC1CC(OC2CCC3(C)C(CCC45CCC(C6=CC(=O)OC6)C(C)(CCC43)C5=O)C2)OC(C)C1O (configuration not stated)	22.4%	-11.7%	2.6%	17.6%	12.8%	-17.9%
CCOC(=O)/C=C1\SC(C)(C)C1NC(=O)OCc1ccccc1 (configuration not stated)	-73.2%	-30.5%	-6.15%	-18.1%	-0.2%	-15%
O=C(CCl)Nc1cc2ccccc2oc1=O	21%	42.4%	20.6%	41%	5.45%	-1.85%
NC(=O)c1ncc(Cl)cc1Cl	21.1%	2.5%	14.3%	5.8%	0.55%	25.1%
O=C(O)/C(Cc1cn[nH]n1)=N\O	-20.3%	-29.9%	-51.7%	-77%	-39.4%	-32%
CCCCCCN1COCC(COc2ccc(Cl)cc2)OC1 (configuration not stated)	23.8%	18.8%	36.9%	22.1%	10.7%	50.1%
CC1=Nc2ccccc2C12C(c1ccccc1)C(c1ccccc1)C(=O)N1c3ccccc3CC12 (configuration not stated)	-2.25%	-16.4%	-33.6%	20.1%	-14.3%	-1.65%
NC(=O)Nc1ccc(/C=C\c2ccnc3ccccc23)cc1	-19.7%	2.5%	4.95%	-31.9%	-15.9%	-9.45%
CCN(CC)CCCC(C)Nc1cc(OC)c2nc(C)ccc2c1OC (configuration not stated)	-2.35%	-0.4%	-14.2%	-5.9%	-3.2%	14.9%
COc1c2c(c(OC)c3c(=O)cc(C/C(=N/NC(=O)C[n+]4ccccc4)C(=O)Nc4cc(C)ccc4C)oc13)OCO2	-13.4%	-6.65%	-18.1%	5.6%	-3.15%	-0.3%
COc1ccc(OC)c(NC(=O)CCCC(=O)C(C#N)c2ccc(CC#N)cc2)c1 (configuration not stated)	-15.8%	-17.6%	-34.5%	-40.8%	3.1%	-25.6%
O=C(Nc1ccc(O)cc1)c1ccc([N+](=O)[O-])cc1	-1.75%	6.6%	3.35%	0.05%	9.05%	-2.2%
C=C(Br)CN(C#N)CC(=C)Br	-24.4%	-18.1%	13.8%	-4.25%	-10.5%	-56.9%
CCOc1cc2c(cc1C(C)c1ccc(O)cc1)OCO2 (configuration not stated)	99.5% (active)	99.7% (active)	99.7% (active)	99.7% (active)	99.5% (active)	99.5% (active)
